# Hits are enriched below; roughly 2.2% of the tested compounds scored in any of these assays.
# Calb FLC – C. albicans growth inhibition with fluconazole, primary screen, CaCi-2 strain, Alamar Blue fluorescence. 300,000 compounds, 0.57% hits. growth inhibition, % (test concentration not listed). C. albicans CaCi-2 (fluconazole-resistant clinical isolate) + fluconazole, 48 h;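 active = growth inhibition above about 58% in most replicates, limit read from the data, passing the limit was not always enough; inconclusive = exactly half the replicates above a set limit; inactive = most replicates below a set limit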;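 note: all wells also contain fluconazole at 8 µg/ml as a sub-toxic cotreatment; 0% = median of DMSO wells and 100% = median of geldanamycin control wells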
# Beta cell apopt – inhibitors of cytokine-induced beta cell apoptosis, primary screen, luminescence; protection from apoptosis, % (concentration not given with the values); INS-1E cytokine-induced death, ATP luminescence, 48 h; percent of positive-control rescue, neutral wells zero; 300,000 compounds, 0.8% hits;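 active = Every replicate reaches about 75%, or at least half do and their mean reaches it too, limit read from the data; inconclusive = At least half of replicates reach the limit but their mean does not; inactive = Under half of replicates reach the limit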;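 note: 0% = cytokine-treated negative control wells and 100% = positive control rescue; higher means more ATP so stronger rescue from cytokine killing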
# CSC inhib – cancer stem cell viability inhibitors, primary screen, luminescence | cancer stem cell-like cells viability | inhibition, % at 7.5 µM | 300,000 compounds, 1.1% hits; in the data active = inhibition above about 75%; inconclusive = no clear call, values can overlap the other calls; tested in HMLE shEcad cells
# PfHsp90 yeast 2 – growth inhibition of PfHsp90-expressing yeast, primary screen, antimalarial PfHsp90 inhibitor project, S. cerevisiae, BacTiter-Glo luminescence, single point, set 2; BacTiter-Glo ATP, 48 h; yeast lacking PDR1 and PDR3 efflux regulators; inhibition, % at 9.4 µM; 310,000 compounds, 0.32% hits; AID 504621, 2011;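 active = every replicate shows inhibition above about 80%, whatever the replicate mean, limit read from the data; inconclusive = mean inhibition reaches the set limit but some replicate falls short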;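 note: 0% = DMSO neutral controls and 100% = 20 µM radicicol positive controls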
# Shn3 inh set2 – reduction of Shn3 3'UTR firefly luciferase signal, primary screen, Schnurri-3 inhibitor project, cell-based, Clone20 osteoblasts, set 2. Clone20 osteoblast Shn3 3'UTR firefly luciferase, 24 h. inhibition, % at 12.5 µM. 360,000 compounds, 0.52% hits. AID 588674, 2011;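 active = mean inhibition of at least 75% with every replicate also reaching 75%; inconclusive = mean inhibition at least 75% but some replicate below; inactive = mean inhibition below 75%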;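 note: 0% = median of neutral control wells and 100% = pilot-screen positive control compound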
# Numbers without * were called inactive; ? = inconclusive; . = no result shown.
SMILES,Calb FLC,Beta cell apopt,CSC inhib,PfHsp90 yeast 2,Shn3 inh set2
Cc1cc(NC(=O)c2cccs2)ncc1NC(=O)C(C)(C)C,-1.7,0.9,5.7,9.8,-75.7
O=[N+]([O-])c1cccc(-c2ccc3nnc(SCc4cccnc4)n3n2)c1,.,.,.,0.3,0.8
Fc1ccc(-c2nn(-c3ccccc3)cc2CNCc2ccccc2)cc1,-4.4,10.9,-11.1,10.2,-1.8
O=C(Nc1nc(-c2ccccn2)cs1)c1ccc(Cl)s1,-3.1,92.5*,80.0*,65.6,90.3*
CCN1CCN(Cc2ccc(NC(=O)c3cc(NC(=O)c4cnn(-c5ccccc5)c4N)cc(OC)c3)cc2C(F)(F)F)CC1,9.3,109.1*,130.9*,3.6,15.4
CNC1(c2nnnn2-c2ccccc2C)CCOC(C)(C)C1 (configuration not stated),-3.8,7.8,-4.1,11.6,8.7
Cc1ccc(O)c(N=Nc2nccs2)c1,.,88.5*,1.3,112.4*,92.8*
CCSc1nnc(N2C(=O)c3ccc(C(=O)c4ccc(C(=O)O)cc4)cc3C2=O)s1,12.2,1.5,-43.0,3.0,-56.9
CC(=O)Nc1cccc(NC(=O)C2CCCN2C(=O)Nc2ccc(Cl)cc2)c1 (configuration not stated),114.1*,-4.0,-13.6,.,-12.3
NC(=O)c1cc(N2C(=O)C=CC2=O)ccc1Cl,-4.6,-19.1,.,.,94.4*
CCOc1ccc(S(=O)(=O)NCc2ccncc2)cc1,10.9,115.6*,21.6,0.1,89.5*
CC(OC(=O)c1cccs1)C(=O)NC1CCCCC1C (configuration not stated),.,0.1,95.8*,7.7,6.1
CCN1/C(=C/C=C/c2oc3ccc(-c4ccccc4)cc3[n+]2CC)Oc2ccc(-c3ccccc3)cc21,75.2*,110.8*,116.0*,54.6,96.0*
NC1=C(Br)C(=O)c2ccccc2C1=O,-7.7,102.4*,58.6,-7.3,-0.8
c1coc(C2=NC(c3ccco3)C(c3ccco3)N2)c1 (configuration not stated),.,.,.,-9.7,-25.1
Cc1ccc2nc(NC(=O)/C=C/c3ccc4c(c3)OCO4)sc2c1,-6.1,83.8*,49.2,-14.6,4.1
S=C(Nc1ccccc1)Nc1nc2ccccc2n1CCOc1ccc(Br)cc1,9.4,41.3,106.9*,-38.4,-8.9
CC(C)NC(=O)c1cc(-c2cccs2)nc2ccccc12,-31.5,-1.2,-7.2,-7.8,-6.9
COc1ccc(N(C)S(=O)(=O)c2ccc(Cl)c(C(=O)NCC(C)(C)N3CCOCC3)c2)cc1,.,6.7,7.6,6.9,59.3
COC(=O)CCC(C)C1CCC2C3CCC4CC(O)CCC4(C)C3CC(O)C12C (configuration not stated),.,.,.,-54.0,11.1
Cc1ccc(OC/C(O)=C(\C#N)c2nc3ccccc3s2)cc1,53.0,10.7,77.8*,8.9,8.9
COc1ccc(OCC(=O)OCC(=O)NC2CCCCC2C)cc1 (configuration not stated),.,-7.1,.,-7.6,-4.5
CCN1CCN(Cc2ccc(NC(=O)c3ccc(C)c(NC(=O)c4ccnnc4)c3)cc2C(F)(F)F)CC1,1.0,-16.4,7.1,-24.6,-16.4
CN(C)c1ccc(C(=O)N2CCN(C(=O)C3CCCO3)CC2)cc1 (configuration not stated),.,-5.1,-12.8,-9.2,5.4
O=C(c1ccco1)N1CCN(Cc2cccc([N+](=O)[O-])c2)CC1,23.7,-0.9,-11.4,7.2,-21.4
SMILES,Calb FLC,Beta cell apopt,CSC inhib,PfHsp90 yeast 2,Shn3 inh set2
O=[N+]([O-])c1ccc(-n2cnc3ccccc32)c([N+](=O)[O-])c1,-1.5,118.3*,-5.8,-38.7,-12.0
c1ccc(CN2CCN(c3ncccn3)CC2)cc1,12.5,2.1,-8.7,17.9,17.1
CC(=O)O[C@H]1CC[C@@]2(C)C(=CC[C@H]3[C@@H]4CC[C@H](C(C)=O)[C@@]4(C)CC[C@@H]32)C1,.,-6.8,-1.8,-16.7,86.5*
O=C(Nc1ccccc1)Nc1ccc(O)c2ccccc12,9.4,11.4,97.5*,.,.
C=CCOc1ccc(C2/C(=C(\O)c3ccc4c(c3)OCCO4)C(=O)C(=O)N2CCCN2CCOCC2)cc1 (configuration not stated),5.0,-3.4,5.0,-0.9,-7.4
Cc1cc(C)nc(NS(=O)(=O)c2ccc(NC(=O)COc3ccccc3)cc2)n1,79.5*,-4.0,-6.1,.,8.4
COc1cc(O)c(CCC(=O)c2ccc(OC)c(OC)c2)c(OC)c1,8.1,-7.2,9.4,12.1,-6.4
COc1ccc(C)cc1NC(=O)CSc1nnc(COc2ccc(Cl)cc2)n1Cc1ccco1,-4.6,3.8,78.7*,.,18.0
COc1cccc2sc(=NC(=O)CS(=O)(=O)c3ccc(F)cc3)n(C)c12,20.7,.,5.7,.,70.7
CC(C)(C)CC(C)(C)c1ccc(OCCOCC[N+](C)(C)Cc2ccccc2)cc1,.,100.0*,118.0*,-40.6,87.7*
C=CCOC(=O)C1=C(C)N=C2SCCC(=O)N2C1c1cccs1 (configuration not stated),-2.6,-2.6,-8.2,42.7,92.3*
CCCOc1ccc(C(=O)Nc2cc(S(=O)(=O)N3CCOCC3)ccc2N2CCN(CC)CC2)cc1OC,.,.,.,6.2,-7.5
Cc1cccc(-c2cc3nc4c(c(NCc5ccco5)n3n2)CCCC4)c1,14.3,33.2,116.8*,9.7,3.9
C[C@H]1CN([C@@H](C)CO)C(=O)c2cc(C#CC3CCCC3)cnc2O[C@H]1CN(C)C(=O)Cc1ccccn1,.,.,.,.,0.3
COc1ccc(C(=O)c2ccc3oc(-c4ccc(OC)cc4)c(C#CCCO)c3c2)cc1,-4.1,3.7,0.2,2.6,-4.6
O=[N+]([O-])c1cccc(N/N=C/c2cc([N+](=O)[O-])ccc2O)c1,-52.8,.,1.1,-3.6,-44.4
CCCCCCCCSc1nnc2[nH]c(=O)cc(N)n12,0.3,4.3,-8.1,-14.9,-11.4
CN1CCN(CCCNC(=O)c2cc3c(-c4ccc(Cl)cc4)nn(C)c3s2)CC1,9.0,.,.,-17.9,-3.9
O=c1c2cc(Br)ccc2nc(-c2ccccc2)n1O,100.2*,1.4,12.4,14.2,-4.4
O=C(NCC(c1ccco1)N1CCCC1)c1ccc(Cl)c(S(=O)(=O)N2CCc3ccccc32)c1 (configuration not stated),.,74.9*,.,.,77.6
COc1ccc([N+](=O)[O-])cc1NS(=O)(=O)c1ccc(C)cc1,18.8,0.4,8.2,6.0,-4.7
CN(NS(=O)(=O)c1ccccc1)C(=O)c1ccccc1,.,.,.,-17.6,11.2
C=CCn1ccc(=O)nc1SC,.,.,.,.,0.2
COc1cccc(/C=N/NC(=O)c2c(-c3ccccc3)noc2C)c1O,-3.2,87.0*,48.4,.,88.3*

# High-throughput results deposited in PubChem by Broad Institute.
